In the supplement of paper PMC10849652:
Targets with a hit are over-represented here; the source holds about 8,800 in all. About 0.5% of all pairs of compound and target were hits.

Key:
Test in all cases: log2 fold change, soluble protein after heating vs DMSO (PISA); higher = thermal stabilisation; K562 lysate, 10 uM; active = over 0.2 and 3.5 SD of the protein, either way, in both replicates (recomputed)
[1] = compound: C1=CC=C(C=C1)[C@H](COC2=CC3=C(C=C2)NC(=O)N3)NC(=O)C4=CC=CN(C4=O)CC5=CC(=C(C=C5)F)F
How it was run: (§1)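 Following dounce homogenisation of K562 pellets in PBS pH 7.4 with 1 mM MgCl2, crude extract at 1 mg/mL protein was incubated for 30 min with 10 μM compound. Aliquots were then heated for 3 min over 48°C-58°C and pooled, NP-40 was added to 0.5% at 4°C, and soluble protein was recovered as the supernatant at 21,000xg for 90 min. Channel-sum-equalised TMTpro 16plex LC-MS/MS quantified this protein. Each value, from duplicates, is a log-two fold change in thermal stability relative to solvent controls.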

[2] = compound: CC1=C(SC2=C1C(=N[C@H](C3=NN=C(N32)C)CC(=O)N)C4=CC=C(C=C4)Cl)C
How it was run: as §1

[3] = compound: CC1=C2C(=CC=C1)N=C(N(C2=O)C3=CC=CC=C3C)CN4C=NC5=C(N=CN=C54)N
How it was run: as §1

[4] = compound: Cc1sc2c(c1C)C(c1ccc(Cl)cc1)=N[C@@H](CC(=O)OC(C)(C)C)c1nnc(C)n1-2
How it was run: as §1

[5] = compound: c1ccc([C@@H]2C[C@H]2NC2CCNCC2)cc1
How it was run: as §1

Measured: log2 fold change

TUBAL3 (UniProt A6NHL2)
Chain of UniProt A6NHL2 (A6NHL2 whole entry, looked up): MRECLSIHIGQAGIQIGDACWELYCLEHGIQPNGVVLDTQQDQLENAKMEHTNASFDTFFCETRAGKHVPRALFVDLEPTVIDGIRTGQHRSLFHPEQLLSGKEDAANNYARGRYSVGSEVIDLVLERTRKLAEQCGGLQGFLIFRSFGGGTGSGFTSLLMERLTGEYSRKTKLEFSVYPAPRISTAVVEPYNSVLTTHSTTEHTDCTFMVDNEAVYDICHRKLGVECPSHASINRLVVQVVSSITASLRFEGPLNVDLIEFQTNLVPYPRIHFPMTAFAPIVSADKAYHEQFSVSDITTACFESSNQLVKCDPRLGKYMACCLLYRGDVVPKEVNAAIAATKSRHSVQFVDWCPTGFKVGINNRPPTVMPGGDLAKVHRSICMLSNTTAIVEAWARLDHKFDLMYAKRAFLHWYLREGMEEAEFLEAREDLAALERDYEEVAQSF
inactive: [1] -0.034 | [2] -0.051 | [3] 0.045 | [4] -0.189 | [5] -0.255

TRIM23 (UniProt P36406)
Chain of UniProt P36406 (P36406 whole entry, looked up): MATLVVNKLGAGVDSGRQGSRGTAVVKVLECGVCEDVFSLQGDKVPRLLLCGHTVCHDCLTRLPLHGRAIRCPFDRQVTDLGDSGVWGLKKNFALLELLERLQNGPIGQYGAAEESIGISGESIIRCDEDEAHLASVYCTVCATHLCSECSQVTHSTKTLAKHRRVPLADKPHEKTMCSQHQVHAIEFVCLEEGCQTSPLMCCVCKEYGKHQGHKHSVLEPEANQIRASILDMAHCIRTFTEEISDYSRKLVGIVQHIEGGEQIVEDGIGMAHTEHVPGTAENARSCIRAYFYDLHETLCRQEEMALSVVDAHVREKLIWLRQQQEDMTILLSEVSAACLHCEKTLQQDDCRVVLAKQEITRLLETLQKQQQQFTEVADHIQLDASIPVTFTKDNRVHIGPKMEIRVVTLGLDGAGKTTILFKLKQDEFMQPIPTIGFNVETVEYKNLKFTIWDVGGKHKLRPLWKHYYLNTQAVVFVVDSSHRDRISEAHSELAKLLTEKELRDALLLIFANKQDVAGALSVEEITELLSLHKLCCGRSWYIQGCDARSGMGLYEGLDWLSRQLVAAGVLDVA
inactive: [1] 0.036 | [2] -0.05 | [3] 0.052 | [4] 0.034 | [5] -0.275

TUBA1B (UniProt P68363)
Chain of UniProt P68363 (P68363 whole entry, looked up): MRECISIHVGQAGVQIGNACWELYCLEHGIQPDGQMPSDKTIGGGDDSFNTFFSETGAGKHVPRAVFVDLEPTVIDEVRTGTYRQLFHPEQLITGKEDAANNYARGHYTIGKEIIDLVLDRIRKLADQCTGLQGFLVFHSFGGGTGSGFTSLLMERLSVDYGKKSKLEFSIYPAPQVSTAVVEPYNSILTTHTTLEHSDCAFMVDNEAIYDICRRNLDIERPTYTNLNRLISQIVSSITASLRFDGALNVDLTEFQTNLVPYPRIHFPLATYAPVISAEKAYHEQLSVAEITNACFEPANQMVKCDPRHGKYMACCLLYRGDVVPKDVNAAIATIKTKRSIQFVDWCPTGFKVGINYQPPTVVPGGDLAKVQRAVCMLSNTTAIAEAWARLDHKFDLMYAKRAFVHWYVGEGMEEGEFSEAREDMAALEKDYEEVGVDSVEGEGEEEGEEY
inactive: [1] -0.006 | [2] 0.014 | [3] 0.004 | [4] 0.015 | [5] -0.03

UBL5 (UniProt Q9BZL1)
Chain of UniProt Q9BZL1 (Q9BZL1 whole entry, looked up): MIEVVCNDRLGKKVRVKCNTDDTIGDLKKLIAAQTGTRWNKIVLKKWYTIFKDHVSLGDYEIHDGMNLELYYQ
inactive: [1] 0.063 | [2] 0.008 | [3] -0.06 | [4] 0.005 | [5] -0.167

TP53RK (UniProt Q96S44)
Chain of UniProt Q96S44 (Q96S44 whole entry, looked up): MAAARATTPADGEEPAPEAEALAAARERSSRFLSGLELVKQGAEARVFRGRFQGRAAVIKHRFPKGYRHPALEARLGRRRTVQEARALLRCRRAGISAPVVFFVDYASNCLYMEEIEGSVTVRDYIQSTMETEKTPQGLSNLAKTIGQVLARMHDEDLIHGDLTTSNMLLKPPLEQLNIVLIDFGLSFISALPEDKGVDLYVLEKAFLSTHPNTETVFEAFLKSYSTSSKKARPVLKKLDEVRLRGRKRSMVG
inactive: [1] 0.013 | [2] 0.021 | [3] -0.003 | [4] 0.073 | [5] 0.09

TMEM199 (UniProt Q8N511)
Chain of UniProt Q8N511 (Q8N511 whole entry, looked up): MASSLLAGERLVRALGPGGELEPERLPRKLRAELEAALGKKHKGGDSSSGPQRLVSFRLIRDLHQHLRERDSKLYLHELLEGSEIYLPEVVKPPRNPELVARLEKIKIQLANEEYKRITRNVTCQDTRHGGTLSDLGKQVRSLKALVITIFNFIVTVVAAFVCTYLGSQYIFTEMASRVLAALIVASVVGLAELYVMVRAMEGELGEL
inactive: [1] 0.005 | [2] -0.002 | [3] 0.07 | [4] -0.046 | [5] -0.029

TRIM33 (UniProt H0Y612)
inactive: [1] -0.042 | [2] 0.008 | [3] 0.05 | [4] 0.021 | [5] 0.098

UBE2L6 (UniProt O14933)
Chain of UniProt O14933 (O14933 whole entry, looked up): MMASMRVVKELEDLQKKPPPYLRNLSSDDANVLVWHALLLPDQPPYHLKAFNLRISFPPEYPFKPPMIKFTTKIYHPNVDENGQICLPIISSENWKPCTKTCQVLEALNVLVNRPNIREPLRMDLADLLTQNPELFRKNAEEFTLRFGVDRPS
inactive: [1] -0.01 | [2] 0 | [3] -0.068 | [4] 0.032 | [5] 0.008

TMEM87B (UniProt Q96K49)
Chain of UniProt Q96K49 (Q96K49 whole entry, looked up): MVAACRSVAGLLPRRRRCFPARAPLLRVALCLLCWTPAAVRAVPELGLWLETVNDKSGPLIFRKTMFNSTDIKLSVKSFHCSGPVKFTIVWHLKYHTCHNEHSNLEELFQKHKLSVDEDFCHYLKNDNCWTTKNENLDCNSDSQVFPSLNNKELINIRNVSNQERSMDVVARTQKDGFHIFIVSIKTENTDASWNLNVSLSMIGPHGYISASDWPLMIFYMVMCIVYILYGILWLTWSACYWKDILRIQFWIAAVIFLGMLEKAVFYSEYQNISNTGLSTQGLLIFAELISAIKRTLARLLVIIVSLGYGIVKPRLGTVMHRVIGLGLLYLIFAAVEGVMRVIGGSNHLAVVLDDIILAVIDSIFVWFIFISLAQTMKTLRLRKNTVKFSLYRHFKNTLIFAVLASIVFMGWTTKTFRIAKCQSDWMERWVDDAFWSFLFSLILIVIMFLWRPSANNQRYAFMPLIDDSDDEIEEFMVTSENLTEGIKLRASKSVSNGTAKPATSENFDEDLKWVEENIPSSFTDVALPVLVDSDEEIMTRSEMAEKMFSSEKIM
inactive: [2] 0.02 | [3] 0.075 | [4] 0.001 | [5] 0.038
active: [1] 0.529
